Measured values published in PubChem BioAssay (Tox21).
Values without a mark were called inactive. Activity calls are given as the source filed them. Calls come from the whole dose curve; as a rule, active = well fitted curve in the direction sought with a large enough effect in the repeat runs; inconclusive = weak or mixed curves; inactive = flat fitted curve, though single readings scatter. Positions of bridges follow the written chain, without caps; N, C: chain ends. Non-standard residues stand in square brackets, D forms with d. Residues, ends and D or L forms follow the SMILES beside them. hArg = N=C(N)NCCCC[C@H](N)C(=O)O; Mpa = O=C(O)CCS

Assay: qHTS assay to test for compound auto fluorescence at 535 nm (green) in HEK293 cells (AID 720680)
Conditions: green autofluorescence 485/535 nm; series mostly up to 91.3 µM; fluorescence, % of fluorescein: at the top concentration
Source text: U.S. Tox21 Program National Center for Advancing Translational Sciences [NCATS] NIH Chemical Genomics Center [NCGC] U.S. Environmental Protection Agency [EPA] National Institutes of Environmental Health Sciences [NIEHS] National Toxicology Program [NTP] U.S. Food and Drug Administration [FDA] Tox21 Assay Overview: Compound auto fluorescence often interferes with screening of the compound library against various biological targets and signaling pathways. Some of these compounds may have fluorophoric properties. Such properties may interfere with the assay outputs resulting in false positives and/or negatives. To decrease such complications and ensure the compound activities are relevant in terms of biological response, the Tox21 10K compound library was screened for auto fluorescence. From the fluorophores used as reporter signals in our screening assays, the auto fluorescence equivalencies of compounds against three fluorophores have been evaluated: Triamterene, Fluorescein and Rose Bengal sodium for blue, green and red fluorescence, respectively. The fluorescence intensities were measured using Excitation/Emission wavelengths at 405/460nm, 485/535nm and 540/590nm for blue, green and red labels, respectively. This assay includes the green fluorescence data.
Tox21 Assay Protocol Summary: 2,000 HEK293 cells in 5 uL of culture medium containing 10% dialyzed FBS per well were dispensed into black wall/clear bottom 1536-well plates using a Multidrop Combi Dispenser (Thermo Scientific). The assay plates were incubated for 4-5 hr at 37C to allow cell attachment to the well bottom, followed by the transfer of 23 nL compound or DMSO vehicle by a pintool work station (Kalypsys, San Diego, CA). After the assay plates were incubated overnight at 37C and 5% CO2, fluorescence intensities in the assay plates were measured by an Envision (PerkinElmer, Shelton, CT) plate reader using three labels for measuring blue, green and red fluorescence at […] 460, 535 and 590nm respectively.
% is set by controls: 0 for no effect and ±100 for the full control effect.

Compound	fluorescence, % of fluorescein	outcome
Cc1ccnc(N)c1	0.0084%	
CCCCOCC(C)O (stereo not given)	-0.0227% [at 95.7 µM]	
O=C1c2ccccc2C(=O)c2cc(Cl)ccc21	0.0004% [at 3.72 µM]	
CC1CC(=O)CC(C)(C)C1 (stereo not given)	0.0121%	
CC(=O)CC(=O)Nc1ccc(C)cc1C	0.0393%	
CC(=O)CCC1=C(C)CCCC1(C)C	0.0119%	
CC(C)CO	-0.0867% [at 95.7 µM]	
OCC1CCC(CO)CC1 (stereo not given)	0.0076%	
O=C(O)CSCC(=O)NC1CCSC1=O (stereo not given)	0.121% [at 46 µM]	
NC(=O)[C@@H]1CSSCCC(=O)N[C@@H](CCCCN=C(N)N)C(=O)NCC(=O)N[C@@H](CC(=O)O)C(=O)N[C@@H](Cc2c[nH]c3ccccc23)C(=O)N2CCC[C@H]2C(=O)N1 ([Mpa][hArg]GDWPC-NH2; disulfide 1-7)	-0.0196% [at 46 µM]	
CC1CCc2c(N3CCC(O)CC3)c(F)cc3c(=O)c(C(=O)O)cn1c23 (stereo not given)	-0.0894% [at 46 µM]	
N#CCC(=O)NN	-0.202% [at 46 µM]	
CC1=C(O)C(=O)C(C)O1 (stereo not given)	-0.0001% [at 95.7 µM]	
CC(C)C1OCCN1CCOC(=O)NCCCCCCNC(=O)OCCN1CCOC1C(C)C (stereo not given)	-0.0403%	
CCCSSCCC	0.0144%	
C[C@H]1[C@@H](c2ccccc2)NC(=O)N1C	0.0506%	
c1ccc(-c2nn[nH]n2)cc1	-0.0176%	
C[C@]12CCC(=O)C=C1CC[C@H]1[C@@H]3CC[C@](O)(C(=O)CO)[C@@]3(C)C[C@H](O)[C@@]12F		inactive
COc1cc2c(cc1OC)C(=O)C(CC1CCN(Cc3ccccc3)CC1)C2 (stereo not given)	0.179% [at 46 µM]	
CO[Si](CCCn1c(=O)n(CCC[Si](OC)(OC)OC)c(=O)n(CCC[Si](OC)(OC)OC)c1=O)(OC)OC	-0.003%	

Compound	fluorescence, % of fluorescein	outcome
NCCOCCN	-0.0644%	
CC(C)CCOC(=O)c1ccccc1	0.0131%	
CN1C[C@@H]2C[C@H]1CN2c1cc2c(cc1F)c(=O)c(C(=O)O)cn2C1CC1	0.0287% [at 46 µM]	
CCc1occc(=O)c1O	-0.0041%	
CC(=O)CCc1ccc(OC(C)=O)cc1	-0.118%	
COC(C)(OC)OC	-0.0072%	
CCCCCCCCCCCCCCCCCCOCCO	-0.0578% [at 18.6 µM]	
COc1ccc2c(c1)c1c3n2CCN(C)C3=NCC1	0.0141% [at 46 µM]	
CCCCOC(=O)[C@H](C)O	-0.0966%	
C=CC(=O)OCC1CCCO1 (stereo not given)	0.0077%	
CC1=C(C(=O)O)N2C(=O)[C@@H](NC(=O)[C@H](N)c3ccccc3)[C@H]2SC1	-0.0274% [at 46 µM]	
Cc1ccccc1C(N)=O	-0.172%	
O=C1CCCCO1	-0.0414%	
O=C(O)CCCCCC(=O)O	0.039%	
CCCCCCCCCCCCCBr	0.0292%	
COC(=O)/C=C\C(=O)O	0.0621%	
CCCCCCCCCOC(=O)CCCCC(=O)OCCCCCCC	0.0052%	
COP(=O)(O)OP(=O)(O)OC	0.0046%	
CC(S)C(C)S (stereo not given)	0.0338% [at 95.7 µM]	
CN(C)CCCCl	-0.277% [at 95.7 µM]	
